The supplement of paper PMC3334620
Whole data set: some 33,000 sequences, median “E-score (-0.5 to 0.5)” near -0.035, cut for the highest 2% near 0.35. Only a selection was taken, and the highest values are over-represented in it overall.

Biological target: T1, Pdr3 (UniProt P33200)
T1 sequence: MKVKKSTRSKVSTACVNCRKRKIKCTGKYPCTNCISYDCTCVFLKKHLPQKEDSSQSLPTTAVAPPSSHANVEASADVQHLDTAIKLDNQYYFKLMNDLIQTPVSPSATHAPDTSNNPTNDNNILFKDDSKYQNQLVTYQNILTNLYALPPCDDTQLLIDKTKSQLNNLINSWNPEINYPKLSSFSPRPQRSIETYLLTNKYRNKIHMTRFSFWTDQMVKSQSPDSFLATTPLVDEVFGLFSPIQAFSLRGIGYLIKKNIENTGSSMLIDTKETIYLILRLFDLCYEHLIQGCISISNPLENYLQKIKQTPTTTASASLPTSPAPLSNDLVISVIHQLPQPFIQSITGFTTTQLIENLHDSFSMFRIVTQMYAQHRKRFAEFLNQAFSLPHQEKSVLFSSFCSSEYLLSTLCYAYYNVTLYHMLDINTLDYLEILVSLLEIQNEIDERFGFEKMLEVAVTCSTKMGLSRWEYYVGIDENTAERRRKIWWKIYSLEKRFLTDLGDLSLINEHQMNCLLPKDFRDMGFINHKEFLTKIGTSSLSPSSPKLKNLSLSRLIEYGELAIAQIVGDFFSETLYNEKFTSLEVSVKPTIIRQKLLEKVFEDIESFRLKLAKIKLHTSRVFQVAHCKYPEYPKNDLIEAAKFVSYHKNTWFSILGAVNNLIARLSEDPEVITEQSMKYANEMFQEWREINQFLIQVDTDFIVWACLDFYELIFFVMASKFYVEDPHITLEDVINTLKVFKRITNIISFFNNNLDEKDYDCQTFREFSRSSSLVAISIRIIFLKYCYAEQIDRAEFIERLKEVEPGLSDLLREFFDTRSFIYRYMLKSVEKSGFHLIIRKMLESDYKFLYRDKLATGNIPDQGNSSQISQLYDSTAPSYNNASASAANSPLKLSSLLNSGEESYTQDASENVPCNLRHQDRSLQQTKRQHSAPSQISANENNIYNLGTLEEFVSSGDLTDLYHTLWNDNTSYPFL
Assay: PBM E-score (8-mer binding enrichment) (E-score (-0.5 to 0.5)); higher = stronger / more preferred TF binding
Settings: protein concentration: 200 nM; construct: GST-full length
Procedure, shortened: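 Masliner-normalised scans of fluorescent anti-GST signal were the basis for scoring. That signal came from GST-tagged yeast transcription factors applied at about 100-200 nM to double-stranded universal all-10-mer Agilent arrays on fresh or once-stripped slides. Each ungapped eight-base word, pooled with its reverse complement, received an E-score from the Universal PBM Analysis Suite.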

Row | Sequence | PBM E-score
1 | CCGGCTTA | 0.356
2 | ACGTTTTA | -0.16
3 | ACTGGGCG | -0.018
4 | CGATCCCG | 0.361
5 | CGGATCGC | 0.279
6 | GGTCGACC | 0.38
7 | AAATAGGT | -0.15
8 | CCGATTCG | 0.25
9 | GATTCCGC | 0.455
10 | CAACCGCA | 0.0919
11 | CAGCCCGC | 0.00736
12 | TACGGCCA | -0.0624
13 | CCACGGAA | 0.484
14 | CCGGGCTC | 0.224
15 | ACCAGTCG | -0.0214
16 | ACCGTTGG | 0.0171
17 | CCGGACGG | 0.396
18 | CCGCTCCC | 0.151
19 | ACGACACC | 0.0551
20 | CGAGCTGA | 0.143
21 | ACCGCGCG | 0.397
22 | CCCCCGGA | 0.311
23 | CGGGGAAA | 0.246
24 | GCGCCGAA | 0.241
25 | CTGGGAGC | -0.192

Row | Sequence | PBM E-score
26 | ACGTGAGT | -0.0439
27 | GTCAGAAC | -0.132
28 | AAACCGGA | 0.346
29 | AGGCGCAC | 0.147
30 | ACATCCCC | 0.245
31 | GCCGGAGA | 0.244
32 | ATCTCCGG | 0.4
33 | GCGGACCC | 0.336
34 | AAGGAACT | 0.0764
35 | CCCGAATA | 0.14
36 | GAGCCGGC | 0.324
37 | AGGAAGGC | -0.185
38 | AGGATCTA | -0.352
39 | CCCGGGAG | 0.397
40 | CCGGGTGA | 0.404
41 | ACCGGGAA | 0.309
42 | CAGATGCG | -0.126
43 | AAGCAGCG | 0.017
44 | CCGCTCCG | 0.378
45 | GTGCCCAA | -0.0202
46 | CAGTTTCC | 0.253
47 | CACAGCAG | -0.234
48 | ACCTCCGG | 0.402
49 | AAGCGGTC | 0.00531
50 | GAACCGGC | 0.247

Row | Sequence | PBM E-score
51 | AAATTGCG | 0.0648
52 | CATTCCTA | -0.14
53 | GCGCACGA | 0.0416
54 | ATGGAACA | -0.0996
55 | ATCCCGCG | 0.465
56 | AACACGGG | 0.116
57 | AGAACCGA | 0.0498
58 | CCCCAACA | -0.274
59 | ACTACCGA | -0.0714
60 | CGTGCAGA | -0.148
61 | ATATCCCG | 0.357
62 | CTCTTTCA | -0.137
63 | CTTTCCCC | 0.117
64 | CGGAACCC | 0.477
65 | CCCCGAAC | 0.129
66 | ACGCGGCC | 0.0489
67 | ATTACGGA | 0.361
68 | GAGGCTGA | -0.305
69 | CCCGGGAC | 0.451
70 | CCTTCCTC | -0.201
71 | CGCTAAAA | 0.00276
72 | CGGCCTAC | 0.158
73 | AATTCGGG | 0.153
74 | CCGATTCC | 0.395
75 | CTCATTCA | -0.0959

Row | Sequence | PBM E-score
76 | AGATCGGG | 0.0992
77 | CGGACGGC | 0.244
78 | CCGGGGCA | 0.235
79 | AGCCGTAT | 0.0899
80 | GCTACGAC | 0.0127
81 | TCAATAGA | -0.262
82 | GATCCCAA | 0.0388
83 | CTTCCGAA | 0.385
84 | CGCTCCAA | -0.0785
85 | ATCCCGGC | 0.419
86 | ACTGCCCG | 0.179
87 | CACCTGCA | -0.142
88 | ATTAGGGG | -0.0731
89 | TGACGAAA | -0.112
90 | ATCAGGAT | 0.113
91 | CTTGGAGC | -0.207
92 | GAACCCCA | 0.211
93 | CCTCGGAG | 0.283
94 | AGGGAACC | -0.00025
95 | AACCCGCG | 0.431
96 | CCGGATAG | 0.347
97 | CGTATTTA | 0.164
98 | CGATTGCG | 0.202
99 | CGCCCGAA | 0.117
100 | CCGATCCG | 0.371

Row | Sequence | PBM E-score
101 | GATCCACC | -0.0343
102 | CAAGGCGA | -0.174
103 | ACTGTGAG | -0.0549
104 | CAGCGCAG | -0.00798
105 | ACCCGCCC | 0.348
106 | TGCGGGAA | 0.313
107 | CCGGGGTC | 0.327
108 | CGGGAATC | 0.334
109 | ACCTAAAG | -0.12
110 | GCTCGGAC | 0.297
111 | CGCTTCCC | 0.0936
112 | CGAACGGC | 0.177
113 | GTCCCCGA | 0.166
114 | AAGTGAGG | -0.173
115 | ACTAAACT | -0.121
116 | CCGGTTCC | 0.426
117 | ACGGACCG | 0.309
118 | AGGGAAAC | -0.104
119 | CCAACGGA | 0.362
120 | CCGGGACC | 0.413
121 | GAGGAACC | 0.0227
122 | ATACTCCA | -0.0793
123 | CACCGTCA | 0.00596
124 | AACCGGAA | 0.435
125 | AACCCTGT | -0.104

Row | Sequence | PBM E-score
126 | CGTTCGGC | 0.171
127 | CGGAATTC | 0.434
128 | GATCCCGA | 0.317
129 | ATCACGGG | 0.0804
130 | AGCCCGGC | 0.264
131 | ATCCCGCA | 0.21
132 | AGTTGGTA | -0.111
133 | TATCGGCA | 0.101
134 | GGCTAAGA | -0.0826
135 | AGGAATAC | -0.2
136 | AGTCCGCC | 0.324
137 | CTGTCGCC | 0.0223
138 | ACTCGGAT | 0.256
139 | CTACCGAA | -0.0817
140 | CGGATCAC | 0.391
141 | AATCGGTA | -0.0123
142 | GGTGCGCA | 0.191
143 | GGGAAGAC | -0.0964
144 | GTCACGCA | -0.0717
145 | GAGGAAAA | 0.0256
146 | TCTGTGAA | -0.0705
147 | ACTGGGCT | 0.0297
148 | GCCTCATA | 0.0142
149 | CCTCAAGC | -0.113
150 | GTCAGATA | -0.0744

Row | Sequence | PBM E-score
151 | CCGCGGCC | 0.459
152 | ACCCTCCC | 0.299
153 | GCTCCGAA | 0.361
154 | AAAGTTAC | -0.127
155 | CCGTCACG | 0.238
156 | ATCGCCGC | 0.166
157 | CCTTCCGA | 0.323
158 | TAAATTAA | 0.0873
159 | CGAACTGA | 0.0143
160 | CTACGGAA | 0.407
161 | CTCAAAAA | -0.0515
162 | CCGTGGAA | 0.437
163 | ATCAAAGA | -0.143
164 | CAGGATCC | 0.0521
165 | ATACGGAC | 0.239
166 | CCCGTTCC | 0.347
167 | GGGAACAA | 0.188
168 | CCTTCCTA | -0.401
169 | CCCGTGGA | 0.395
170 | AAGCTATT | -0.112
171 | CATTCCAC | 0.0732
172 | GGAACTAA | 0.296
